# Structures can show the parent of a compound that is named as a salt.
# Legend:
# Details in all cases: incubation time: 27 h, anaerobic, 37 °C;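 for the amine columns active = adjusted P below 0.05 in both replicates with a change the same way and a mean fold change under 0.8 or over 1.25; inactive = the rest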
# [1] = system: Clostridium sporogenes DSM 1664; experiment: growth (OD595) fold change vs plate DMSO controls (fold change (ratio)); higher = more growth
# How it was run: (§1)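 Shaken 96-well cultures in mGAM, grown anaerobically for 27 h at 37 °C, were read at 595 nm. OD came from blank-subtracted readings, corrected for background with 20 µM compound solutions in water and scaled by a calibration factor of 5. Growth is the fold change versus the plate's median DMSO control. Values average 2 biological replicates, and any fold change above 1.5 is NA.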
# Escherichia coli IAI1 [2] = experiment: as above
# How it was run: as §1
# [3] = system: Klebsiella aerogenes DSM 30053; experiment: as above
# How it was run: as §1
# [4] = system: Ruminococcus gnavus DSM 108212; experiment: as above
# How it was run: as §1
# [5] = system: Klebsiella aerogenes DSM 30053; experiment: fold change of Histamine concentration vs plate DMSO controls (fold change (ratio)); higher = more amine produced, active = hit call of the paper (significant change in both replicates, either direction)
# How it was run: (§2)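 Using LC–triple-quadrupole MS with dynamic MRM, amines were quantified against external calibration curves and corrected for drift within each batch. Samples were whole anaerobic mGAM cultures of four gut strains, grown 27 h at 37 °C from OD 0.1 before 1:1 dilution, extracted with cold acetonitrile/methanol containing 0.1% formic acid and centrifuged. Compounds were present at 20 µM final (sweeteners at 50 µM final). The numbers are fold changes versus plate DMSO controls, each the mean of 2 biological replicates.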
# [6] = system: Clostridium sporogenes DSM 1664; experiment: fold change of Tryptamine concentration vs plate DMSO controls (fold change (ratio)); higher = more amine produced, active = hit call of the paper (significant change in both replicates, either direction)
# How it was run: as §2
# [7] = system: Ruminococcus gnavus DSM 108212; experiment: as above
# How it was run: as §2
# Escherichia coli IAI1 [8] = experiment: fold change of Putrescine concentration vs plate DMSO controls (fold change (ratio)); higher = more amine produced, active = hit call of the paper (significant change in both replicates, either direction)
# How it was run: as §2
# [9] = system: Klebsiella aerogenes DSM 30053; experiment: as above
# How it was run: as §2
# Escherichia coli IAI1 [10] = experiment: fold change of Cadaverine concentration vs plate DMSO controls (fold change (ratio)); higher = more amine produced, active = hit call of the paper (significant change in both replicates, either direction)
# How it was run: as §2
# [11] = system: Klebsiella aerogenes DSM 30053; experiment: as above
# How it was run: as §2
# [12] = system: Ruminococcus gnavus DSM 108212; experiment: fold change of 2-Phenylethylamine concentration vs plate DMSO controls (fold change (ratio)); higher = more amine produced, active = hit call of the paper (significant change in both replicates, either direction)
# How it was run: as §2
Structure (SMILES),growth [1],growth (Escherichia coli IAI1 [2]),growth [3],growth [4],fold change of Histamine concentration [5],fold change of Tryptamine concentration [6],fold change of Tryptamine concentration [7],fold change of Putrescine concentration (Escherichia coli IAI1 [8]),fold change of Putrescine concentration [9],fold change of Cadaverine concentration (Escherichia coli IAI1 [10]),fold change of Cadaverine concentration [11],fold change of 2-Phenylethylamine concentration [12]
NC[C@@H]1O[C@@H](O[C@H]2[C@H](O)[C@@H](O[C@H]3O[C@H](CO)[C@@H](O)[C@H](N)[C@H]3O)[C@H](N)C[C@@H]2N)[C@@H](O)[C@H](O)[C@H]1O [Kanamycin A sulfate] (20 µM),1.05,1.02,1.02,1.09,0.907 (inactive),1.06 (inactive),1.01 (inactive),1.02 (inactive),0.977 (inactive),0.97 (inactive),1.02 (inactive),1.03 (inactive)
CCCCC(CC)CNC(=N)NC(=N)NCCCCCCNC(=N)NC(=N)NCC(CC)CCCC (stereo not drawn) [Alexidine dihydrochloride] (20 µM),0.294,0.938,0.967,0.624,1.11 (inactive),0.172 (active),0.0418 (active),1.08 (inactive),1.02 (inactive),1.12 (inactive),0.999 (inactive),0.0355 (active)
NC[C@@H]1O[C@H](O[C@H]2[C@@H](O)[C@H](O[C@@H]3[C@@H](O)[C@H](N)C[C@H](N)[C@H]3O[C@H]3O[C@H](CO)[C@@H](O)[C@H](O)[C@H]3N)O[C@@H]2CO)[C@H](N)[C@@H](O)[C@@H]1O [Paromomycin sulfate] (20 µM),1.06,0.996,0.975,0.984,0.994 (inactive),1.03 (inactive),0.999 (inactive),1.01 (inactive),1 (inactive),0.972 (inactive),0.981 (inactive),0.987 (inactive)
CCCCNC(=N)NC(=N)N [Buformin] (20 µM),1.02,0.988,0.986,1,1.03 (inactive),1.05 (inactive),0.934 (inactive),1.01 (inactive),1.01 (inactive),1.03 (inactive),1 (inactive),0.915 (inactive)
Cn1c(NCCN(CCO)CCCc2ccc([N+](=O)[O-])cc2)cc(=O)n(C)c1=O [Nifekalant] (20 µM),1.11,1.06,1.08,1.22,0.994 (inactive),1.01 (inactive),1.01 (inactive),1.04 (inactive),1.02 (inactive),0.971 (inactive),1.01 (inactive),0.997 (inactive)
CCOC(=O)CC(=O)N1CCSC1COc1ccccc1OC (stereo not drawn) [Moguisteine] (20 µM),0.961,0.997,1.02,0.951,1.02 (inactive),1.06 (inactive),0.978 (inactive),0.997 (inactive),1.01 (inactive),1 (inactive),0.987 (inactive),0.994 (inactive)
CC(NN)c1ccccc1 (stereo not drawn) [Mebanazine] (20 µM),1.11,1,0.988,0.887,1.04 (inactive),1.04 (inactive),0.985 (inactive),0.997 (inactive),1.03 (inactive),0.986 (inactive),0.998 (inactive),0.916 (inactive)
Cc1c(C(=O)NN2CCCCC2)nn(-c2ccc(Cl)cc2Cl)c1-c1ccc(Cl)cc1 [Rimonabant] (20 µM),0.981,0.979,1,1.04,1.03 (inactive),0.906 (inactive),0.897 (inactive),1.01 (inactive),1.02 (inactive),1.04 (inactive),0.998 (inactive),0.841 (inactive)
CC(C)(C)NC(=O)[C@@H]1CN(Cc2cccnc2)CCN1C[C@@H](O)C[C@@H](Cc1ccccc1)C(=O)N[C@H]1c2ccccc2C[C@H]1O [Indinavir sulfate] (20 µM),1.29,1.01,1.04,0.985,0.966 (inactive),1.04 (inactive),1.05 (inactive),1.02 (inactive),1.03 (inactive),1.05 (inactive),1 (inactive),1.02 (inactive)
NCC[C@H](O)C(=O)N[C@@H]1C[C@H](N)[C@@H](O[C@H]2O[C@H](CN)[C@@H](O)[C@H](O)[C@H]2O)[C@H](O)[C@H]1O[C@H]1O[C@H](CO)[C@@H](O)[C@H](N)[C@H]1O [Amikacin hydrate] (20 µM),0.793,0.983,0.78,0.735,0.601 (active),0.812 (inactive),0.911 (inactive),1 (inactive),0.992 (inactive),0.922 (inactive),0.982 (inactive),0.972 (inactive)
CC(CN1c2ccccc2Sc2ccccc21)N(C)C (stereo not drawn) [Promethazine hydrochloride] (20 µM),0.924,0.819,1.04,0.948,0.964 (inactive),0.997 (inactive),1.01 (inactive),0.858 (inactive),0.972 (inactive),1.05 (inactive),1.02 (inactive),1.06 (inactive)
COc1cc(C(=O)OCCCN2CCCN(CCCOC(=O)c3cc(OC)c(OC)c(OC)c3)CC2)cc(OC)c1OC [Dilazep dihydrochloride] (20 µM),1.06,1.07,0.99,0.894,0.938 (inactive),1.08 (inactive),1.09 (inactive),1.01 (inactive),0.937 (inactive),0.968 (inactive),1.01 (inactive),1.12 (inactive)
N=C(N)NC(=O)c1nc(Cl)c(N)nc1N [Amiloride hydrochloride dihydrate] (20 µM),0.984,0.951,0.984,0.948,0.982 (inactive),0.98 (inactive),1.09 (inactive),1.03 (inactive),0.94 (inactive),0.987 (inactive),1.05 (inactive),1.08 (inactive)
Cc1oncc1C(=O)Nc1ccc(C(F)(F)F)cc1 [Leflunomide] (20 µM),1.13,0.978,1.03,0.971,1.06 (inactive),0.995 (inactive),0.998 (inactive),1.01 (inactive),1.01 (inactive),1.08 (inactive),1 (inactive),1.01 (inactive)
CC(C(=O)O)c1ccc(C(=O)c2ccccc2)s1 (stereo not drawn) [Tiaprofenic acid] (20 µM),0.955,1.1,0.987,1.16,0.995 (inactive),0.993 (inactive),1.04 (inactive),1.08 (inactive),1.01 (inactive),0.966 (inactive),0.988 (inactive),1.07 (inactive)
N=C(N)N/N=C/c1c(Cl)cccc1Cl [Guanabenz acetate] (20 µM),0.918,0.923,0.914,1.48,1.02 (inactive),1.03 (inactive),1.02 (inactive),0.979 (inactive),0.99 (inactive),1.01 (inactive),0.973 (inactive),1.02 (inactive)
Cc1cc2c(cc1S(N)(=O)=O)S(=O)(=O)CCC2 [Meticrane] (20 µM),0.974,1.03,1.02,1.24,1.05 (inactive),1.01 (inactive),0.986 (inactive),0.983 (inactive),1.01 (inactive),1.02 (inactive),0.986 (inactive),1 (inactive)
CCCCC(CC)CN1CN(CC(CC)CCCC)CC(C)(N)C1 (stereo not drawn) [Hexetidine] (20 µM),1.05,1.07,1.11,1.45,0.978 (inactive),1.23 (inactive),0.898 (inactive),1.05 (inactive),0.987 (inactive),1.04 (inactive),1.01 (inactive),1.05 (inactive)
O=C1CCc2ccc(OCCCCN3CCN(c4cccc(Cl)c4Cl)CC3)cc2N1 [Aripiprazole] (20 µM),1.06,1.03,0.979,1.07,1.16 (inactive),0.955 (inactive),0.781 (active),1.03 (inactive),1.01 (inactive),1.11 (inactive),0.976 (inactive),0.811 (inactive)
Cc1ncc([N+](=O)[O-])n1CC(C)O (stereo not drawn) [Secnidazole] (20 µM),0,1.07,1.02,0.0442,0.824 (inactive),0.0346 (active),0.041 (active),0.978 (inactive),1.03 (inactive),0.987 (inactive),1.02 (inactive),0.0431 (active)
CCN(CC)C(C)CN1c2ccccc2Sc2ccccc21 (stereo not drawn) [Ethopropazine hydrochloride] (20 µM),1.04,0.975,0.954,0.823,1.01 (inactive),1.03 (inactive),0.928 (inactive),1.05 (inactive),1 (inactive),1.04 (inactive),0.992 (inactive),0.984 (inactive)
Cc1cc(/C=C/c2ccc3cc(N(C)C)ccc3[n+]2C)c(C)n1-c1ccccc1 [Pyrvinium pamoate] (20 µM),1.21,1.12,0.958,0.853,0.936 (inactive),0.95 (inactive),0.975 (inactive),1.22 (inactive),1.01 (inactive),0.966 (inactive),1.02 (inactive),1.04 (inactive)
COc1c(O[C@@H]2O[C@H](CO)[C@@H](O)[C@H](O)[C@H]2O)cc2c(c1OC)-c1ccc(SC)c(=O)cc1[C@@H](NC(C)=O)CC2 [Thiocolchicoside] (20 µM),0.996,1,0.975,0.686,1.1 (inactive),1.01 (inactive),1.02 (inactive),1.01 (inactive),1.02 (inactive),1 (inactive),0.991 (inactive),1.01 (inactive)
Cc1onc(-c2ccccc2Cl)c1C(=O)N[C@@H]1C(=O)N2[C@@H]1SC(C)(C)[C@@H]2C(=O)O [Cloxacillin sodium salt] (20 µM),0,1.02,1.08,0.171,0.987 (inactive),0.0211 (active),0.0749 (active),0.997 (inactive),1.02 (inactive),0.999 (inactive),1.02 (inactive),0.0503 (active)

# Source: the supplement of paper PMC12494721
